# Source: PubChem (several laboratories)
# sEH inh = inhibitors of human soluble epoxide hydrolase. inhibition, % at 2 µM. AID 707. 91,000 tested, 0.34% active. recombinant human sEH enzymatic activity assay; in the data active means inhibition above about 80%
# Target sequence (P34913 whole entry, looked up): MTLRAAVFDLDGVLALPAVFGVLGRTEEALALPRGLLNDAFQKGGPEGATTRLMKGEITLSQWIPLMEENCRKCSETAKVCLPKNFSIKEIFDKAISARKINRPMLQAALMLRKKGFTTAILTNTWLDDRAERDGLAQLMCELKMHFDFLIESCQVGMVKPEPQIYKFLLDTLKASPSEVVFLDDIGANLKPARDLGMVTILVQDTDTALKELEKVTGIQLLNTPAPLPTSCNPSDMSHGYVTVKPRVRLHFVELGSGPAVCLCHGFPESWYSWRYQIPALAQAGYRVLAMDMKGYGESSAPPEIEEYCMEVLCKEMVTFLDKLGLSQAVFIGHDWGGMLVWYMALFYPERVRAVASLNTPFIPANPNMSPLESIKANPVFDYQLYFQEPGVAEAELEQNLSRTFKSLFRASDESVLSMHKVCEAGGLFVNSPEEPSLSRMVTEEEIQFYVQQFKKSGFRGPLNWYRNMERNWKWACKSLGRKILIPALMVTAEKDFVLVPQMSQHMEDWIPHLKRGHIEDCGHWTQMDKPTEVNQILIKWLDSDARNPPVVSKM
# CYP2C9 act = increases human cytochrome P450 2C9 activity; recombinant CYP2C9, luciferin-H conversion, luminescence; hits give high values; factor 1 = untreated enzyme, 0 = blocked; 96,000 tested, 1.4% active; P11712; AID 1024; activation factor at 5 µM;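 active means activation factor of 2 or more for CYP2C9 at a 5 µM dose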;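 further: 0 = sulfaphenazole-blocked wells and 1 = vehicle-only wells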
# sEH act = activators of human soluble epoxide hydrolase | P34913 | purified human sEH enzymatic activity, activator screen | activation, % at 2 µM | 91,000 tested, 0.04% active | AID 717; in the data active means activation above about 37%
# CYP2C19 act = activators of human cytochrome P450 2C19; recombinant CYP2C19, luciferin-H EGE luminescence; hits give high values; 0 = fully inhibited enzyme, 1 = untreated enzyme; activation factor at 5 µM; 96,000 tested, under 10 active;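 active means activation factor of at least 2 at 5 µM in the primary screen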;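 further: 0 = wells with 2.5 mM tranylcypromine and 1 = vehicle-only wells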
# CYP2C19 inh = human CYP2C19 inhibition. P33261. CYP2C19 Supersomes, luciferin-H EGE luminescence, 30 min. inhibition, % at 5 µM. 96,000 tested, 21% active. AID 778;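 active means CYP2C19 inhibition above a set limit at 5 µM in the primary screen, cut at about 50% in these data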;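 further: plate controls were negative control wells for no effect and 2.5 mM tranylcypromine positive control for full effect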
# CYP2C9 inhib = human CYP2C9 inhibition; P11712; 96,000 tested, 20% active; CYP2C9 Supersomes, luciferin-H conversion, luminescence; inhibition, % at 5 µM;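 active means blocking of liver enzyme CYP2C9 beyond about 50% at 5 µM, limit read from the data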
# The depositor's hits bear a star; . = no result shown. An excerpt weighted towards active compounds, which were near 27% of everything screened.
SMILES,sEH inh,CYP2C9 act,sEH act,CYP2C19 act,CYP2C19 inh,CYP2C9 inhib
COc1cccc(S(=O)(=O)Nc2ccc(C(=O)N3CCOCC3)cc2)c1,-15,0.8,14,0.8,20,20
CCCCSc1nnc(CCCCCNC(=O)OC(C)(C)C)o1,8,0.4,-5,0.4,64*,64*
O=C(NC(=S)Nc1ccc(N2CCCCC2)cc1)c1cccs1,-7,1,6,1,-4,-3
Cc1cccc(NC(=O)c2ccc(COc3ccc(Cl)cc3Cl)o2)n1,-8,0.4,6,0.6,44,56*
CCOc1ccc(NC(=S)Nc2ccc(C)c([N+](=O)[O-])c2)cc1,8,0.9,-7,0.8,25,8
CCCc1cc(-c2n[nH]c(C(=O)OCC)c2-c2cscn2)c(O)cc1O,-8,0.3,7,0.4,56*,67*
O=C(Nc1cccc(C(F)(F)F)c1)NC1CCCCC1,94*,1.2,-94,0.9,10,-15
Cc1nc2ccccc2c(=O)n1/N=C/c1ccc(O)cc1,-9,1.1,8,0.8,19,-14
CC(=O)[C@@H]1[C@@H]2C(=O)N(Cc3ccccc3)C(=O)[C@@H]2C2c3ccccc3C=CN21 (stereo partly specified),.,0.8,.,0.7,26,20
CC1CCCCC1NC(=O)Cn1nnc(-c2ccc(Cl)cc2)n1 (stereo unspecified),11,1.1,-11,0.3,71*,-8
Clc1ccc(COn2nnc3ccccc32)c(Cl)c1,6,0.9,-4,0.4,64*,8
CCOc1cc(-c2c(C#N)c(N)nc3c2CCCC3)ccc1O,.,0.6,.,0.4,61*,36
CC(=O)N1CCN(c2nc(-c3ccco3)c3c(c2C#N)CC(C)(C)SC3)CC1,20,0.2,-20,0.5,47,78*
COC(=O)/C=C/S(=O)(=O)c1ccc(NC(C)=O)cc1,4,1,-4,1,-1,1
Cc1nc(N)sc1-c1nnc(SCC(=O)Nc2ccccc2C(F)(F)F)n1C,5,0.9,-6,1.2,-18,6
Cc1nc(NC(=O)CSc2nnnn2Cc2ccccc2)sc1C,11,0.5,-12,0.2,81*,51*
Cc1cc(C(=O)CSCCCn2c(=O)[nH]c3ccccc32)c(C)n1C,-8,1.2,5,0.7,33,-17
Cn1ncc(Cl)c1C(=O)Nc1cc(C(F)(F)F)ccc1F,6,.,-3,.,.,.
CON1C(=O)CN(C(C)=O)C1c1ccc(Cl)cc1Cl (stereo unspecified),5,1.5,-3,0.5,54*,-52
O=S(=O)(c1ccccc1)N1CCN(Cc2cccc(Cl)c2)CC1,11,0.4,-9,0.3,70*,61*
CC(C)(C)c1ccc(COn2c(=O)c(-c3ccco3)[n+]([O-])c3ccccc32)cc1,-5,1.1,2,0.9,6,-8
COc1ccc(-c2nn(-c3ccccc3)cc2/C=N/NC(=O)c2ccc3c(c2)OCO3)cc1,12,0.3,-10,0.6,37,70*
O=C(Cn1nc(-c2ccc(F)cc2)ccc1=O)Nc1ccc(C(=O)NC2CC2)cc1,-4,1,5,1,5,-4
O=C(NCCN1CCCC1)C1COc2ccccc2O1 (stereo unspecified),-8,1,14,0.8,23,-4
CCSc1nnc(NC(NC(=O)c2ccco2)(C(F)(F)F)C(F)(F)F)s1,.,0.1,.,0.9,7,90*
SMILES,sEH inh,CYP2C9 act,sEH act,CYP2C19 act,CYP2C19 inh,CYP2C9 inhib
CCN1CCC(C(=O)NC2CCCC2)(N(Cc2cccs2)C(=O)Cn2nnc3ccccc32)CC1,.,1.1,.,1,-4,-14
O=C1CSC(c2nn(-c3ccccc3)cc2-c2cc3ccccc3oc2=O)N1Cc1ccco1 (stereo unspecified),-6,0.2,8,0.4,55*,84*
Cc1ccc(N(CC(O)COCc2ccco2)S(=O)(=O)c2ccc(C)cc2)cc1 (stereo unspecified),-5,0.1,6,0.1,94*,88*
CN(Cc1ccccc1)c1nc2c(c(=O)[nH]c(=O)n2C)n1CCSc1ncccn1,1,.,4,.,.,.
CSC(=NS(=O)(=O)c1ccc(C)cc1)SC,5,2.1*,-7,0.8,21,-106
CC(C)(C)OC(=O)NCCc1nnc(SCc2ccccc2Cl)o1,-8,0.2,8,0.2,82*,77*
COC(=O)c1ccccc1NC(=O)CSc1n[nH]c(C)n1,0,.,0,.,.,.
c1ccc(-c2oc3ncnc(NCCN4CCOCC4)c3c2-c2ccccc2)cc1,5,0,0,0.2,83*,98*
CSCCC(NC(=O)c1ccco1)C(=O)OC(C)C(=O)NC(=O)NC1CCCCC1 (stereo unspecified),16,0.3,-14,0.7,31,65*
CCCC1CCc2c(sc(NC(=O)c3cccs3)c2C(N)=O)C1 (stereo unspecified),-4,0.9,4,1.1,-14,14
c1ccc(Cn2nnc3c(NCC4CCCO4)ncnc32)cc1 (stereo unspecified),-7,2.4*,9,0.7,33,-138
O=C1Nc2cc(Cl)cnc2N2CCCC12 (stereo unspecified),.,0.2,.,0.5,46,83*
Fc1ccccc1C(c1nnnn1C1CCCC1)N1CCN(Cc2ccccc2)CC1 (stereo unspecified),-4,.,4,.,.,.
O=C(O)CSc1cccc2cccc(C(=O)O)c12,.,1,.,1,4,3
CC(=O)N1CCN=C1SCc1ccccc1F,.,1.1,.,0.8,22,-6
O=C(NC1CCCCC1)C(c1ccncc1)N(CC1CCCO1)C(=O)C(F)(F)F (stereo unspecified),8,0.6,-7,0.4,58*,42
Cc1cc(=O)oc(C)c1C(=O)NCc1ccccc1,.,1,.,1.1,-7,-2
O=S(=O)(c1cc(F)cc(F)c1)N1CCN(c2ncccn2)CC1,20,0.5,-20,0.3,72*,47
COc1ccccc1Cc1noc(-c2cc(Cl)ccc2OC)n1,-9,2.3*,8,0.5,48,-134
Cc1ccccc1Oc1ccc(Oc2ccccc2C)nn1,.,1.6,.,0.7,26,-61
O=C(OCC(=O)c1ccccc1Br)c1ccccn1,-14,1,12,1,0,-5
